Active and inactive are the calls of the source.

The values that follow come from PubChem BioAssay.

Assay [1] deals with Plasmodium falciparum Sir2 (PF13_0152, Sir2A). In words: pfSir2 binders on small-molecule microarrays, primary screen, biochemical, small-molecule microarray, 635 nm fluorescence (AID 1098).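 Further: score merges spot fluorescence intensity with its signal-to-noise ratio.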 Particulars: small-molecule microarray binding, fluorescence 635 nm; higher = more signal.
A short description of assay [2]: small-molecule microarray binders of probe aDKK1, primary screen, biochemical, biotinylated probe, 635/667 nm fluorescence (AID 1099).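 Further: score merges 667nm spot fluorescence with signal to noise across triplicate slides.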 As to conditions: higher = more signal.
A short description of assay [3]: small-molecule microarray binders of probe aCHRDL2, primary screen, biochemical, biotinylated probe, 635/667 nm fluorescence (AID 1100). Particulars: higher = more signal.
Assay [4] is described as follows: splicing luciferase reporter signal modulators, primary screen, spliceosome inhibition project, cell-based, HEK293, splice +/- reporter (AID 1101).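 Further: HEK293 cells carrying a splicing-competent luciferase reporter gene; test concentration not given here.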 As to conditions: luminescence, 24 h, higher = more signal, called active from +8 up or from −8 down.
Assay [5] concerns the target Fibroblast growth factor 10 (Homo sapiens) (UniProt O15520). In words: FGF10 binders on small-molecule microarrays, primary screen, biochemical, small-molecule microarray, 635 nm fluorescence (AID 1102). As to conditions: FGF10 binding, fluorescence 635 nm, higher = more signal.
Assay [6] concerns glycogen synthase kinase-3 (GSK3A per assay name; protocol says GSK3B). Kind of assay: GSK3 binders on small-molecule microarrays, primary screen, biochemical, small-molecule microarray, 635 nm fluorescence, GSK3A (AID 1103). Further: the record names both GSK3A and GSK3B. As to conditions: small-molecule microarray binding, fluorescence 635 nm; higher = more signal.
For assay [7], the target named is Epidermal growth factor receptor (Homo sapiens) (UniProt P00533). In words: EGFR binders on small-molecule microarrays, primary screen, biochemical, small-molecule microarray, 635 nm fluorescence (AID 1104).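 Further: score merges 667 nm emission intensity with spot signal to noise over triplicate slides.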 Particulars: EGFR binding, higher = more signal.
The target of assay [8] is Follistatin-related protein 3 (Homo sapiens) (UniProt O95633). Kind of assay: FSTL3 binders on small-molecule microarrays, primary screen, biochemical, small-molecule microarray, 635 nm fluorescence (AID 1105).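 Further: score merges emission near 667 nm and signal to noise per printed spot across three slides.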 Particulars: FSTL3 binding, higher = more signal.
The target of assay [9] is Dickkopf-related protein 1 (Homo sapiens) (UniProt O94907). In words: DKK1 binders on small-molecule microarrays, primary screen, biochemical, small-molecule microarray, 635 nm fluorescence scan (AID 1106).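 Further: score merges emission near 667 nm with signal to noise over three replicate slides.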 As to conditions: DKK1 binding, higher = more signal.
For assay [10], the system named is Inhibin beta A chain (activin A). Kind of assay: INHBA (activin A) binders on microarrays, primary screen, biochemical, small-molecule microarray, 635 nm fluorescence scan (AID 1107).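 Further: mouse activin A protein probed at 4.33 µg/mL on printed slides; score merges bound-protein fluorescence near 667 nm with spot signal-to-noise.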 As to conditions: small-molecule microarray binding, higher = more signal.
Assay [11] concerns Human papillomavirus type 1a protein E7 (residues 44-93). Kind of assay: HPV1a E7 fragment binders on microarrays, primary screen, biochemical, small-molecule microarray, residues 44-93, 635 nm fluorescence (AID 1108).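 Further: E7 fragment applied at 1 µg/mL in TBST for 1 h at 4 C; score combines spot fluorescence with its signal to noise ratio.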 As to conditions: small-molecule microarray binding, fluorescence 635 nm; higher = more signal.
Assay [12] is described as follows: modulators of HCV replicon luciferase signal, primary screen, HCV replication inhibitor project, Huh7 cells, luciferase reporter (AID 1109).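 Further: huh7 hepatoma cells harbouring a luciferase neomycin HCV replicon reporter; luciferase luminescence as measure of HCV replicon replication; test concentration not given here.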 Particulars: 48 h, higher = more signal. (A replicon is a self-replicating genome or part of one, used to study replication in cells.)
Assay [13] concerns the target Left-right determination factor 2 (Homo sapiens) (UniProt O00292). Kind of assay: LEFTY2 binders on small-molecule microarrays, primary screen, biochemical, small-molecule microarray, 635 nm fluorescence scan (AID 1110). Particulars: LEFTY2 binding, higher = more signal.
Assay [14] concerns the target Calmodulin-1 (Homo sapiens) (UniProt P0DP23). Kind of assay: CALM1 binders on microarrays, EGTA buffer, profiling panel, biochemical, small-molecule microarray, Cy5-labelled CALM1 (AID 1111).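 Further: labelled calmodulin applied in Tris saline Tween buffer holding calcium plus EGTA and DTT.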 Particulars: Cy5-CALM1 binding fluorescence, higher = more signal.
Assay [15] has the same target. Kind of assay: calcium-bound CALM1 binders on microarrays, profiling panel, artefact control for SMM control-protein annotation, biochemical, small-molecule microarray, Cy5-labelled CALM1, plus calcium (AID 1112).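 Further: score merges spot fluorescence with signal to noise from triplicate slides.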 As to conditions: Cy5-CALM1 binding fluorescence, higher = more signal.
Assay [16] is described as follows: small-molecule microarray binders of probe aWnt5a, primary screen, biochemical, biotinylated probe, 635/667 nm fluorescence (AID 1113).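 Further: score merges 667 nm fluorescence intensity with signal-to-noise per printed feature.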 Particulars: higher = more signal.
Assay [17] is described as follows: small-molecule microarray binders of probe aShh, primary screen, biochemical, biotinylated probe, 635/667 nm fluorescence (AID 1114).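 Further: probe is biotin-labelled aShh protein from a stem cell growth factor screen; measures binding of labelled protein to compounds printed on the slide; score merges feature fluorescence at 667 nm with signal-to-noise.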 Particulars: higher = more signal.
Assay [18] can be described thus: small-molecule microarray binders of probe aNog, primary screen, biochemical, biotinylated probe, 635/667 nm fluorescence (AID 1115).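 Further: probe is biotinylated aNog protein used at 0.15 µg/mL for 1 h at 4 C; z-score combines 667 nm fluorescence of each spot with its signal to noise.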 As to conditions: higher = more signal.
Assay [19] deals with Torsin-1A-interacting protein 1 (Homo sapiens) (UniProt Q5JTV8). In words: LAP1 binders from COS7 cell lysate, primary screen, small-molecule microarray, 635/667 nm fluorescence (AID 1116). Particulars: COS7-hLAP1 lysate binding, 635 nm fluorescence, higher = more signal.
The target in assay [20] is Alpha-bungarotoxin (Bungarus multicinctus) (UniProt P60615). Kind of assay: alpha-bungarotoxin binders on microarray, profiling panel, artefact control for SMM control protein annotation, biochemical, small-molecule microarray, Alexa647 label, 635/667 nm fluorescence (AID 1117). Particulars: alpha-BTX-A647 binding fluorescence, higher = more signal.
Alpha-bungarotoxin (Bungarus multicinctus), sequence (P60615 whole entry, looked up): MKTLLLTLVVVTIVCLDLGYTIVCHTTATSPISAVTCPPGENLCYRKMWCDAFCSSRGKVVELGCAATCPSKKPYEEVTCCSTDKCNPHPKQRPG

Torsin-1A-interacting protein 1 (Homo sapiens), sequence (Q5JTV8 whole entry, looked up): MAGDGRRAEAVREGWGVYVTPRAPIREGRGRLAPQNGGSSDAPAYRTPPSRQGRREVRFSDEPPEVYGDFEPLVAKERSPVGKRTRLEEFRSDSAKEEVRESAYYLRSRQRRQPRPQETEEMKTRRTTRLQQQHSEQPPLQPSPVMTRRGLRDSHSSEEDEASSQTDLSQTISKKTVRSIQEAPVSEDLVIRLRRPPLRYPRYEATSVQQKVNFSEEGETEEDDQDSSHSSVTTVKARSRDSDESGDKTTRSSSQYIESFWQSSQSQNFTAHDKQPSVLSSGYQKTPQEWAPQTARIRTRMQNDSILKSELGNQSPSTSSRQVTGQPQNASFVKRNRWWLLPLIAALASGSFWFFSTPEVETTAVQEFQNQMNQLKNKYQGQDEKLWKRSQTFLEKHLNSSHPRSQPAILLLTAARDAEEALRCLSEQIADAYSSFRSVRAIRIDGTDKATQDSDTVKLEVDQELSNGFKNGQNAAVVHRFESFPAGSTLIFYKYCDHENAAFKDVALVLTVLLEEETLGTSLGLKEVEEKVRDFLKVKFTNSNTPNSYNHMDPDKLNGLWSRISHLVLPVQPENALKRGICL
Left-right determination factor 2 (Homo sapiens), sequence (O00292 whole entry, looked up): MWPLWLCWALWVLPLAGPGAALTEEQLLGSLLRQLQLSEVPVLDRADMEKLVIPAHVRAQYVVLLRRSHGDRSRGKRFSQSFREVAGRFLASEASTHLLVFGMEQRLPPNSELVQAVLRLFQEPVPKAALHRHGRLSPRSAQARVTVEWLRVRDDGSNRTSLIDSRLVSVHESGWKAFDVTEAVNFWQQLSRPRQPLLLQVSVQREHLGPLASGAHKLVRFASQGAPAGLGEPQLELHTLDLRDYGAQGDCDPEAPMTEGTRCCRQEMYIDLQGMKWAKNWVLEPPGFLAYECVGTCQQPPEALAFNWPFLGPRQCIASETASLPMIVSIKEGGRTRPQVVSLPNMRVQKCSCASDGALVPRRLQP
Dickkopf-related protein 1 (Homo sapiens), sequence (O94907 whole entry, looked up): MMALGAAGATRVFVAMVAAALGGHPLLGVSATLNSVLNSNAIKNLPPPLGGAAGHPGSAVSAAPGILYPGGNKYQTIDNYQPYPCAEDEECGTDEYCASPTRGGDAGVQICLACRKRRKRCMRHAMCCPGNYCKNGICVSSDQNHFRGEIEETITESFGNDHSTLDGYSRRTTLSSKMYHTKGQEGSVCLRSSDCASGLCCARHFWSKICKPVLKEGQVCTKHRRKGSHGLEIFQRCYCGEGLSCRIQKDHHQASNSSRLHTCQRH
Fibroblast growth factor 10 (Homo sapiens), sequence (O15520 whole entry, looked up): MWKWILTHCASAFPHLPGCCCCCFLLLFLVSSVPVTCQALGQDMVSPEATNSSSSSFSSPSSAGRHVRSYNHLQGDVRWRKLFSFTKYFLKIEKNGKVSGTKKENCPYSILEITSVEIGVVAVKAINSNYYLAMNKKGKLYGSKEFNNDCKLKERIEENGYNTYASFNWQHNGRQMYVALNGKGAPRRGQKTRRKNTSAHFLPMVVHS
Epidermal growth factor receptor (Homo sapiens), sequence (P00533 whole entry, looked up): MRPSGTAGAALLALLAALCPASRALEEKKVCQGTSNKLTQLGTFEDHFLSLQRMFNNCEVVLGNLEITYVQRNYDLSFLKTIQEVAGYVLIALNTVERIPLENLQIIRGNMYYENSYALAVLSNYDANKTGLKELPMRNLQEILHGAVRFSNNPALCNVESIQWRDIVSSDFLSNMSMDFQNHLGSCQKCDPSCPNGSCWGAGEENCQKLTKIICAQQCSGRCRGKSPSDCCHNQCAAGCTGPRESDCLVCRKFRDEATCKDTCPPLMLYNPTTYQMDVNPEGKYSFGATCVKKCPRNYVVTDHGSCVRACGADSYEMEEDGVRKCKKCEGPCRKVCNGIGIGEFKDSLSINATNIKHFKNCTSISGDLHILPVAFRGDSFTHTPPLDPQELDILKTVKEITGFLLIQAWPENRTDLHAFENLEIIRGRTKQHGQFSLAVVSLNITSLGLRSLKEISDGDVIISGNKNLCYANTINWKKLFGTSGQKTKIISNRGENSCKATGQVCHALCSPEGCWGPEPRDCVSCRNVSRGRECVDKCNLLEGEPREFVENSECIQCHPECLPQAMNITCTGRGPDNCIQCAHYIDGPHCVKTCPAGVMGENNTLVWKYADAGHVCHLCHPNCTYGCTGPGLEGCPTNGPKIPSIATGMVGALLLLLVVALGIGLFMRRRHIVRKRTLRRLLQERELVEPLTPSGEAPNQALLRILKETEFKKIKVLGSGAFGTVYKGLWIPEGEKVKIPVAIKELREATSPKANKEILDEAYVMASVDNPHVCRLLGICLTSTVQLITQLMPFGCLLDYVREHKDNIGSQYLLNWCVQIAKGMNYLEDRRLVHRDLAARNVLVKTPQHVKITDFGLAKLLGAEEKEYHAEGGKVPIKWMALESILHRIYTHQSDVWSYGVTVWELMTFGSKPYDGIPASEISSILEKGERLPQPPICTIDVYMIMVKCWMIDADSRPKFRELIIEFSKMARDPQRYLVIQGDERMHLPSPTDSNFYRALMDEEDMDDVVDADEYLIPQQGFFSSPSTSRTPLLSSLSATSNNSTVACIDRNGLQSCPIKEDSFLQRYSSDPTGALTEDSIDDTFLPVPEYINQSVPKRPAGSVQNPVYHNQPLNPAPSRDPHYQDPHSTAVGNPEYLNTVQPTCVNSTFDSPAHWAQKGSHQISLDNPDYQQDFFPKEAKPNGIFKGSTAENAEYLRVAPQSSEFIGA
Follistatin-related protein 3 (Homo sapiens), sequence (O95633 whole entry, looked up): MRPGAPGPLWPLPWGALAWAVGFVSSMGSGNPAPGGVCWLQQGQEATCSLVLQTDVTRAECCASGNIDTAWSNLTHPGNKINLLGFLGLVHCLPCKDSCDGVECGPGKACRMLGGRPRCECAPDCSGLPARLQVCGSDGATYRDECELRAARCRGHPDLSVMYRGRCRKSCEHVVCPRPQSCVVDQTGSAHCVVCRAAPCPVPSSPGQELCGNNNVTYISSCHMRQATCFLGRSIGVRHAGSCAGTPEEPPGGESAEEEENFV

In the case of `COCC1=C2[C@@H](CCc3ccccc3)OB(O)C[C@@H]2[C@@H]2C(=O)N(Cc3ccccc3)C(=O)[C@@H]2C1`, the composite z-score is 0.174 in [1]; -0.143 in assay [2]; -0.188 in assay [3]; 0.628 in assay [5]; 0.197 in assay [6]; 0.388 in assay [7]. The composite z-score was 0.191 in [8]; 0.249 in [9]; 0.728 in assay [10]; -0.0734 in assay [11]; 0.0192 in assay [13]; -0.222 in assay [14]. Further, the composite z-score in assay [15] was -0.112; in assay [16] it was -0.0242; in [17] it was -0.214; in assay [18], 0.362; in assay [19], -0.448; in assay [20], 1.19. Besides, the z-score is 0.161 (inactive) in assay [4] and -0.895 in [12].
With `COc1ccc(C#Cc2ccc3c(c2)[C@]2(C(=O)N3)[C@H](C(=O)NC[C@H](O)c3ccccc3)[C@H]3C(=O)O[C@H](c4ccccc4)[C@H](c4ccccc4)N3[C@@H]2c2ccc(OCCO)cc2)cc1`, the composite z-score in [1] is 1.33; in assay [2], 0.0324; in assay [3] it was 0.236; in [5] it was 1.25; in assay [6], 1.28; in [7] it was 0.487. The composite z-score was 1.26 in assay [8]; 0.31 in assay [9]; 0.123 in assay [10]; 1.43 in [11]; 0.965 in assay [13]; 0.841 in assay [14]. Moreover, the composite z-score in [15] was -0.203; in [16], 0.0037; in assay [17] it was 0.327; in assay [18], -0.611; in assay [19], 0.952; in assay [20] it was 1.76. In addition, the z-score is -1.46 (inactive) in [4] and -2.13 in assay [12].
For `CCOC(=O)C1=CCC(c2ccc(C#N)cc2)N(S(=O)(=O)c2ccc(C)cc2)C1` (stereo not given), the composite z-score in assay [1] was found to be 1.13; in assay [2], 1.22; in [3], 1.05; in assay [5], 0.637; in [6], 1.29; in [7] it was 0.555. For the same compound, the composite z-score in assay [8] is 1.21; in [9], -0.0007; in assay [10] it was 0.2; in [11], -0.437; in [13], 0.47; in [14] it was 2.02. Further, the composite z-score is 0.536 in assay [15]; -0.117 in assay [16]; 0.109 in assay [17]; -0.557 in assay [18]; 0.479 in assay [19]; 2.25 in assay [20]. The z-score in [4] is -0.415 (inactive); in assay [12], -2.66.
With `C=CCNC(=O)[C@@H]1[C@H]2C(=O)O[C@H](c3ccccc3)[C@H](c3ccccc3)N2[C@H](c2ccc(O)cc2)[C@@]12C(=O)N(C(=O)OCCOC)c1ccccc12`, the composite z-score is 1.03 in [1]; -0.0262 in assay [2]; 0.421 in assay [3]; 0.796 in assay [5]; 1.02 in assay [6]; -0.405 in assay [7]. Moreover, the composite z-score was 0.638 in assay [8]; -0.232 in assay [9]; -0.188 in [10]; 1.2 in assay [11]; -0.211 in assay [13]; 0.922 in assay [14]. Moreover, the composite z-score is -0.42 in assay [15]; -0.0478 in [16]; -0.0904 in assay [17]; 0.215 in assay [18]; 1.12 in assay [19]; 2.27 in assay [20]. Also, the z-score was -1 (inactive) in [4] and -1.43 in assay [12].
`COCC(=C=CC[C@H](O)c1ccc(OCCO)cc1)C[C@H](O)c1cc(Cl)cc(Cl)c1O`: the composite z-score in [1] was 0.654; in assay [2], -0.268; in assay [3] it was -0.0229; in assay [5], 1.55; in [6], 0.26; in [7] it was 0.0404. Moreover, the composite z-score in assay [8] was 1.11; in assay [9], -0.043; in [10], 0.598; in assay [11] it was 1.35; in [13], 0.628; in [14], -0.281. The composite z-score in assay [15] was -0.814; in assay [16], -0.0108; in assay [17], 0.678; in assay [18] it was 0.277; in [19], 0.163; in assay [20], 0.155. For the same compound, the z-score in [4] is -2.51 (inactive); in assay [12], -3.96.
Turning to `O=C(O)[C@H]1C[C@H]2C(=O)NCC(=O)N2[C@H]1c1ccc(O)cc1`, the composite z-score is 0.237 in assay [1]; -0.248 in [2]; -0.346 in assay [3]; 0.413 in [5]; 0.504 in [6]; -0.213 in assay [7]. For the same compound, the composite z-score in assay [8] was 0.845; in assay [9], 0.681; in [10], 0.23; in assay [11], -0.008; in assay [13], 0.205; in assay [14], -0.559. Moreover, the composite z-score in assay [15] was -0.0282; in assay [16], -0.147; in assay [17], -0.214; in [18], -0.312; in assay [19], 0.519; in assay [20], 2.03. Moreover, the z-score in [4] was -0.821 (inactive); in assay [12], 1.81.
